# Hits are enriched below; roughly 19% of the tested compounds scored in any of these assays.
# HT1080NT lethal: kills 2HG-producing HT-1080-NT fibrosarcoma cells. AID 686970. HT-1080-NT fibrosarcoma viability, CellTiter-Glo ATP luminescence, 48 h. 360,000 tested, 1.6% active. Potency, µM (series often up to 46.1 µM), without a hit: at the highest dose activity, negative = less viability, hits mostly cytotoxic;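 also: NT is the 2HG producing partner of a matched IDH1 knockdown line; potency is read from the fitted curve at half-maximal effect; 0% = DMSO-treated cells and -100% = media-only wells without cells; nearly all actives have a fitted effect of over 55% in size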
#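 Viability by CellTiter-Glo luminescence after 48 h compound exposure at 37C of HT-1080-NT cells (750/well, RPMI, 5% FBS). % activity scaled between DMSO wells and medium-only wells, then curve-fitted and categorized by curve class.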
# DT40 TDP1 CPT: DT40-hTDP1 cell growth loss with CPT | Potency, µM (titrated, usually from 46.2 µM), inactives show at the highest dose activity change, negative = growth inhibition, actives largely listed as inhibitors | chicken DT40 Tdp1-/-;hTDP1 cells + 20 nM CPT, ATP luminescence, 48 h | AID 686979 | 420,000 tested, 12% active; also: potency is read from the fitted curve at half-maximal effect; nearly all actives have a fitted effect of over 55% in size
#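 Cell growth measured by CellTiter-Glo luminescence after a minimum 48 h, 37 C compound exposure with 20 nM CPT in Tdp1-knockout DT40 cells stably expressing hTDP1, seeded 400/well; qHTS titration format.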
# DT40 TDP1 no CPT: qHTS for Inhibitors of human tyrosyl-DNA phosphodiesterase 1 (TDP1): qHTS in cells in absence of CPT. DT40 Tdp1-/- hTDP1 cells, no CPT, ATP luminescence, 48 h. Potency, µM (titrated, usually from 46.2 µM), for inactives: top-dose activity change, negative = growth inhibition, hits mostly inhibitors. 420,000 tested, 15% active; also: potency is read from the fitted curve at half-maximal effect; nearly all actives have a fitted effect of over 55% in size
#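 Readout: luminescence from CellTiter-Glo after 30 min in the dark at RT. Cells: DT40 Tdp1-/- with stable hTDP1, 400/well. Exposure: compounds alone, ≥48 hr, 37 °C.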
# IL1B secr inh: inflammasome signaling inhibition, IL-1 beta readout; 360,000 tested, 4.7% active; THP-1 LPS/ATP IL-1B secretion, AlphaLISA, 16 h; active compounds read low; activity change, % at 57.5 µM; in the data active = activity change below about -50%; inconclusive = mostly about -30% to -49%
#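 THP-1 cells pretreated 1 hr with compounds (up to 57.5 uM final), then stimulated with LPS (250 ng/mL final) plus ATP (1.25 mM final); secreted IL-1B measured by AlphaLISA after 16 hr, decreased signal indicating inhibition.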
# HT1080 IDH1KD tx: HT-1080 IDH1 knockdown cell toxicity (counter line). 360,000 tested, 2% active. HT-1080 IDH1 knockdown viability, ATP luminescence, 48 h. Potency, µM (top dose mostly 46.1 µM), without a hit: at the top dose activity, negative = toxicity, actives largely listed as cytotoxic;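 also: potency is read from the fitted curve at half-maximal effect; 0% = DMSO wells and -100% = cell-free medium wells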
#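 In this qHTS, HT-1080 cells depleted of IDH1 are exposed for 48 h at 37 °C to compound titrations. Toxicity is scored from CellTiter-Glo luminescence, with DMSO as full viability and medium alone as none.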
# * marks the source's active call; other numbers are inactive results; u = inconclusive; x = no result given; [ ] = remark or other dose. Unless noted, calls follow the shape of the dose curve; as a rule, active = well fitted curve in the direction sought with a large enough effect; inconclusive = small, poorly fitted or top-dose-only effect, or another doubt; inactive = no such curve, though single readings can be large; an effect the other way counts as inactive or inconclusive. Unless noted, % is scaled to controls: 0 for no effect and ±100 for the full control effect.
SMILES,HT1080NT lethal,DT40 TDP1 CPT,DT40 TDP1 no CPT,IL1B secr inh,HT1080 IDH1KD tx
CC(C)CC(=O)NC(NC(=S)Nc1sc2c(c1C#N)CCCC2)C(Cl)(Cl)Cl (stereo not drawn),u,16.4µM*,u,23.9,u
Cc1cc(C)n(-c2ccc(C(=O)Nc3ccc(C)c(S(=O)(=O)N(C)C)c3)cc2)n1,u,u,u,-77.6*,u
COc1cccc(Cn2nnc(C(=O)Nc3cc(Cl)ccc3OC)c2N)c1,-21.2%,23.1µM*,16.4µM*,-2.2,u
Nc1c(C(=O)N/N=C/c2ccccc2Cl)oc2nc(-c3ccccc3)cc(-c3ccco3)c12,-4.8%,u,20.6µM*,x,1.9%
CCOC(=O)[C@]12CCCC=C1N(Cc1ccccc1)C(=O)[C@H](CC(=O)NCC1CCCCC1)C2,0.0%,u,u,u,-10.7%
N#Cc1ccc(NN=Nc2ccccc2C#N)cc1,-0.8%,-20.2%,u,-21.0,0.6%
COc1ccc(Br)cc1CN(C)CC(O)COc1ccc(Br)cc1 (stereo not drawn),20.6µM*,u,u,-85.0*,u
CCOC(=O)CN1C(=O)N(c2ccccc2OC)S(=O)(=O)c2ccccc21,3.4%,-5.0%,12.1%,9.4,3.5%
O=C(N/N=C\C=C\c1ccc([N+](=O)[O-])o1)c1cccs1,u,4.11µM*,3.26µM*,u,13µM*
O=C(O)C1=CC[C@@H](c2ccc(Cl)cc2)N(S(=O)(=O)c2ccc(Cl)cc2)[C@H]1c1ccccc1,-20.1%,-17.3%,3.5%,4.6,-14.2%
CC1(C)S[C@@H]2[C@H](NC(=O)Cc3ccccc3)C(=O)N2[C@H]1C(=O)O (tested in a mixture with another compound),x,-2.4%,u,x,x
O=C(CC1(O)C(=O)N(CCc2ccccc2)c2ccc(Br)cc21)c1ccccc1O (stereo not drawn),x,5.17µM*,5.8µM*,x,x
Cc1ccc2onc(CNC(=O)N3CCN(c4cccc(C(F)(F)F)c4)CC3)c2c1,x,-27.8%,u,x,x
CC(/C=C/c1ccco1)=N/NC(=O)OC(C)(C)C,-1.1%,u,14.6µM*,-0.9,-3.7%
O=C(NCCC(NS(=O)(=O)OCC(Cl)(Cl)Cl)c1ccccc1)C(F)(F)F (stereo not drawn),2.1%,u,u,14.0,11.0%
O=C(CCC(=O)N1CCCCC1)Nc1nnc(C2CCCCC2)s1,7.4%,3.1%,-1.6%,40.4,6.5%
O=C(/C=C/c1ccccc1)NC(=S)Nc1ccccc1C(=O)NC1CCCCC1,-1.5%,u,u,-8.9,-11.2%
CC(C)(O)C(=O)N=Nc1c(O)[nH]c2ccccc12,-12.0%,0.4%,-3.0%,3.1,17.2%
CCSc1nnc2ccc(-c3ccc(C)cc3)nn12,14.2%,-15.4%,u,-4.6,4.4%
CCOc1ccc(C(=O)c2cc([N+](=O)[O-])ccc2N2CCOCC2)cc1,0.0366µM*,0.13µM*,0.164µM*,7.7,0.0259µM*
CC1(c2cccs2)CC(c2cccs2)=C(C#N)C(=O)N1 (stereo not drawn),-47.8%,-26.6%,-14.8%,6.5,-22.7%
CC(=NCCc1c(C)[nH]c2ccc(OCc3ccccc3)cc12)C1=C(O)CC(c2ccccc2)CC1=O (stereo not drawn),-28.9%,u,u,9.0,-16.9%
CCOc1cc(CNCC(C)C)cc(Cl)c1OCc1ccccc1,-22.4%,u,20.6µM*,-51.8*,-20.0%
COc1ccc(Cc2nnc(NC(=O)c3ccco3)s2)cc1OC,1.1%,-12.7%,u,-2.7,1.9%
Cc1cccc(CC(=O)NCC2CCCCC2)c1,6.5%,u,-25.3%,-4.0,-1.0%
SMILES,HT1080NT lethal,DT40 TDP1 CPT,DT40 TDP1 no CPT,IL1B secr inh,HT1080 IDH1KD tx
O=CN1CCN(C(C(=O)NC2CCCCC2)c2cc3c(cc2[N+](=O)[O-])OCO3)CC1 (stereo not drawn),14.3%,8.4%,-10.1%,-9.8,1.8%
CC(=O)Nc1ccc(NC(=O)c2cc3c(=O)n(Cc4cccnc4)ccc3nc2C)cc1,x,-5.4%,-20.5%,x,x
CCN1/C(=C/C=C/c2oc3ccc(-c4ccccc4)cc3[n+]2CC)Oc2ccc(-c3ccccc3)cc21,2.59µM*,0.0073µM*,0.0731µM*,-107.4*,0.92µM*
CN(C)C(CNC(=S)Nc1ccc(F)cc1)c1cccnc1 (stereo not drawn),-1.9%,0.2%,-16.9%,16.9,1.1%
O=C1CC(c2nnc(Cc3cccc(Cl)c3)o2)CN1c1ccccc1 (stereo not drawn),x,1.4%,-6.9%,x,x
CC1CCN(C(=O)Cn2cc(C(=O)C3CC3)c3ccccc32)CC1,-0.4%,-7.6%,-9.6%,-2.6,-3.7%
COc1cc(C(=O)NNC(=S)NC(=O)c2ccccc2C)cc(OC)c1OC,-24.1%,16.4µM*,u,-1.9,u
COc1ccc(CCN(C)C2CCCN(S(=O)(=O)c3ccccc3)C2)cc1OC (stereo not drawn),2.0%,-24.7%,1.6%,9.5,0.7%
CCCCN(C)CCCNC(=O)Cn1ncc2c3ccccc3n(Cc3ccccc3F)c2c1=O,x,13µM*,13µM*,x,x
CCN(CC)c1cc2c(c3c1ccn3C)C1CCC2O1 (stereo not drawn),20.8%,-11.2%,-17.9%,1.8,6.5%
Cc1ccc(N2C(=O)C(CN3CCCCC3)C2c2ccccc2)cc1 (stereo not drawn),0.1%,u,18.4µM*,0.7,-5.6%
CC(=O)Nc1ccc(S(=O)(=O)NCC(=O)OCC(=O)N2CCCc3ccccc32)cc1,4.9%,-0.9%,2.3%,30.8,2.9%
CC(=O)Nc1ccc(N=Nc2ccc(O)cc2)cc1,u,14.6µM*,u,u,-0.6%
COc1ccc(-c2cc(C(=O)Nc3cc(OC)c(OC)c(OC)c3)no2)cc1OC,-2.5%,u,u,7.2,-2.0%
Cc1nc2c(Br)cc(Br)cc2c(=O)n1-c1ccccc1NC1OCC(O)C(O)C1O (stereo not drawn),-2.6%,7.31µM*,8.2µM*,-12.5,-13.7%
Cc1ccc(-c2cc(C(=O)N/N=C/c3ccc([N+](=O)[O-])o3)c3ccccc3n2)o1,u,18.4µM*,13µM*,u,u
O=c1[nH]c(CN2CCN(C/C=C/c3ccccc3)CC2)nc2cc(Cl)ccc12,u,u,20.6µM*,-71.9*,-26.7%
O=C(C1=C(Nc2ccccc2)c2ccccc2S(=O)(=O)N1)c1ccccc1,-3.6%,u,u,9.6,7.5%
CN1/C(=C\C(=O)c2cncc(Br)c2)C(C)(C)c2ccccc21,-13.0%,3.66µM*,2.59µM*,-51.4*,-19.6%

# Source: PubChem (National Center for Advancing Translational Sciences (NCATS))
